PubChem BioAssay

experiment: small-molecule binders of probe aNOTCH3, primary screen, biochemical, small-molecule microarray, 635/667 nm fluorescence (AID 1120); conditions: higher = more signal;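 further: probe is a biotin-tagged antibody raised against NOTCH3 rather than NOTCH3 protein; score merges spot fluorescence near 667 nm with spot signal to noise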

SMILES | composite z-score
CCCCCN1CC=CC23O[C@@H]4C=CCOC(=O)[C@@H]4[C@H]2C(=O)N(C(C)CO)[C@@H]3C1=O (stereo partly specified) | -0.403
CO[C@H]1O[C@H](CO)[C@@H](OC(=O)Nc2cccc(F)c2)[C@H](OC(=O)Nc2ccccc2)[C@H]1OC(=O)Nc1ccccc1 | 0.146
NC(=O)[C@@H]1[C@H]2C(=O)O[C@H](c3ccccc3)[C@H](c3ccccc3)N2[C@H](c2ccc(O)cc2)[C@@]12C(=O)Nc1ccc(C#CC3=CCCCC3)cc12 | 0.81
C=CC1c2cc(O)c(OC)cc2CCN1Cc1cccc(OC(F)(F)F)c1 (stereo unspecified) | -0.0596
CC(C)[Si](C#CCCCC#N)(O[C@H](c1ccccc1)c1cn(Cc2cccc(Cl)c2)nn1)C(C)C | 0.0871
COC(=O)c1c2oc(c1C(=O)OC)C(=O)NC1(CCCCC1)c1cn(nn1)C[C@H](Cc1ccccc1)NC(=O)N[C@H](CO)CC2 | -0.207
